Here are results for nine molecules from PubChem BioAssay (NCI).

The panel holds about 83,000 compounds, 20% with a hit somewhere; the sample as a whole holds those more often.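 In brief: 96-well plates, 48 h treatment, single concentration, percent growth endpoint.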 Unmarked numbers belong to inactive results. Calls of active or inactive are those of the source. How the source made its calls: active means growth percent below 10; inactive means the rest.

Some test systems named below: SR leukemia; OVCAR-8 ovarian; OVCAR-5 ovarian; OVCAR-4 ovarian; SK-OV-3 ovarian; IGROV1 ovarian; OVCAR-3 ovarian; HS 578T breast; NCI/ADR-RES ovarian; T-47D breast; BT-549 breast; MDA-MB-435 melanoma; SW-620 colon; MCF7 breast; HCT-116 colon; HCC-2998 colon; KM12 colon; RPMI-8226 leukemia.
Common to all, as to test: NCI-60 one-dose screen, 48 h (100 = growth as untreated, 0 = no growth, -100 = all killed)
What all share (settings): 10 µM unless noted

Take `O=C(CCCCCCCC(=O)N1CCCCC1)N1CCCCC1`: the growth is 135% with SR leukemia; 98.8% in the assay with OVCAR-8 ovarian; 98.7% in the assay on OVCAR-5 ovarian; 107% with OVCAR-4 ovarian; 115% with SK-OV-3 ovarian; 109% in the assay with IGROV1 ovarian. Besides, the growth in the assay on OVCAR-3 ovarian is 111%; in the assay on HS 578T breast, 96.5%; in the assay on NCI/ADR-RES ovarian, 89%; in the assay with T-47D breast, 117%; in the assay on BT-549 breast, 96.4%; with MDA-MB-435 melanoma, 105%. The growth with SW-620 colon is 92.2%; in the assay on MCF7 breast, 97.1%; in the assay with HCT-116 colon it was 94.8%; with HCC-2998 colon, 86.5%; in the assay with KM12 colon, 100%.
Turning to `COCC(=O)Oc1cc(-c2ccc(C)cc2C)c(OC(=O)COC)c(-c2ccc(C)cc2C)c1`, the growth in the assay with SR leukemia is 20.6%; in the assay on OVCAR-8 ovarian, 59.5%; with OVCAR-5 ovarian it was 38.1%; in the assay on OVCAR-4 ovarian, 50.5%; with SK-OV-3 ovarian, 66.2%; in the assay with IGROV1 ovarian, 50.1%. Further, the growth in the assay on OVCAR-3 ovarian is 51.9%; with HS 578T breast, 55%; with NCI/ADR-RES ovarian, 68.2%; in the assay with T-47D breast it was 43.7%; in the assay with BT-549 breast, 56.6%; in the assay with MDA-MB-435 melanoma it was 59.6%. In addition, the growth was 43.2% in the assay on SW-620 colon; 41% in the assay with MCF7 breast; 17.7% with HCT-116 colon; 88% in the assay with HCC-2998 colon; 44.8% with KM12 colon.
Turning to `CC(=O)O[C@H]1CC[C@]2(C)[C@H]3CC=C4[C@@H]5CC(C)(C)CC[C@]5(C(=O)N5CCN(CCC#N)CC5)CC[C@@]4(C)[C@]3(C)CC[C@H]2C1(C)C`, the growth in the assay on SR leukemia is 13.7%; with RPMI-8226 leukemia it was 13.3%; with OVCAR-5 ovarian, 70.6%; with SK-OV-3 ovarian, 60.6%; with IGROV1 ovarian it was 39.1%; in the assay with OVCAR-3 ovarian it was -9.23% (active). The growth in the assay with HS 578T breast is 61.2%; in the assay with NCI/ADR-RES ovarian, 48.8%; in the assay with T-47D breast, 29%; in the assay on BT-549 breast, 40.9%; with MDA-MB-435 melanoma, 31.5%; with SW-620 colon it was 19.4%. The growth with MCF7 breast was 11.6%; with HCT-116 colon it was -2.33% (active); in the assay with HCC-2998 colon it was 47.7%; with KM12 colon, 28.6%.
`COc1cc(N2C(=O)[C@H](Cl)C2c2ccc(SC)cc2)cc(OC)c1OC` (stereo partly specified): the growth in the assay on SR leukemia is 1.95% (active); in the assay on OVCAR-5 ovarian, 70%; in the assay on SK-OV-3 ovarian it was 20.4%; with IGROV1 ovarian it was 27.8%; in the assay with OVCAR-3 ovarian, 3.77% (active); in the assay with HS 578T breast it was 25.1%. Further, the growth in the assay with NCI/ADR-RES ovarian was -0.874% (active); with T-47D breast, 49.1%; with BT-549 breast, -9.33% (active); in the assay on MDA-MB-435 melanoma it was -26.3% (active); in the assay with SW-620 colon, 24.3%; with MCF7 breast, 12.4%. Also, the growth in the assay with HCT-116 colon was -17.2% (active); with HCC-2998 colon, 7.52% (active); in the assay on KM12 colon, 14.4%.
On to `COc1ccc2c(c1)oc1c(C)c3c(c(C)c12)C(=O)N(CCOS(C)(=O)=O)C3=O`, for which the growth is 65.8% in the assay with SR leukemia; 94% in the assay on RPMI-8226 leukemia; 91.6% with OVCAR-5 ovarian; 120% in the assay with SK-OV-3 ovarian; 88.4% with IGROV1 ovarian; 118% in the assay with OVCAR-3 ovarian. The growth in the assay on HS 578T breast is 109%; in the assay with NCI/ADR-RES ovarian, 97.7%; in the assay with T-47D breast it was 103%; in the assay on BT-549 breast, 90%; in the assay on MDA-MB-435 melanoma it was 94.9%; in the assay with SW-620 colon it was 94.2%. The growth with MCF7 breast was 73.7%; with HCT-116 colon, 94.1%; with HCC-2998 colon, 100%; in the assay on KM12 colon it was 107%.
With `CC(=O)c1ccc(-n2cc(CN3CCN(c4cc5c(cc4F)c(=O)c(C(=O)O)cn5C4CC4)CC3)nn2)cc1`, the growth was 99.6% in the assay with SR leukemia; 95.1% with OVCAR-8 ovarian; 103% with OVCAR-5 ovarian; 102% in the assay on OVCAR-4 ovarian; 84.9% in the assay with SK-OV-3 ovarian; 75.3% in the assay on IGROV1 ovarian. Besides, the growth in the assay with OVCAR-3 ovarian is 90.4%; with HS 578T breast, 80.6%; with NCI/ADR-RES ovarian, 87.9%; with T-47D breast it was 96.4%; in the assay on BT-549 breast, 102%; in the assay on MDA-MB-435 melanoma, 96.3%. Moreover, the growth is 90% in the assay on SW-620 colon; 72.9% in the assay with MCF7 breast; -9.74% (active) in the assay on HCT-116 colon; 86% in the assay on HCC-2998 colon; 84.9% in the assay on KM12 colon.
For `CCOC(=O)c1nnn(Cc2cc(=O)oc3ccc(O)cc23)c1C`, the growth in the assay with SR leukemia is 92.8%; with OVCAR-8 ovarian, 107%; with OVCAR-5 ovarian, 101%; with SK-OV-3 ovarian, 105%; in the assay on IGROV1 ovarian, 106%; in the assay on OVCAR-3 ovarian, 107%. Also, the growth with HS 578T breast was 93.5%; in the assay on NCI/ADR-RES ovarian it was 108%; with T-47D breast, 98%; in the assay on BT-549 breast, 110%; with MDA-MB-435 melanoma it was 104%; in the assay on SW-620 colon, 98.2%. In addition, the growth in the assay with MCF7 breast is 92.4%; in the assay with HCT-116 colon it was 96%; in the assay with HCC-2998 colon it was 97.3%; in the assay on KM12 colon it was 102%.
Consider `CN1C(=O)/C(=C/c2ccc(C(=O)Nc3ncc(Cc4cccc(C(F)(F)F)c4)s3)cc2)SC1=S`, for which the growth is 52.6% with SR leukemia; 59.8% in the assay with OVCAR-8 ovarian; 60.8% with OVCAR-5 ovarian; 34.4% with OVCAR-4 ovarian; 50.6% in the assay on SK-OV-3 ovarian; 56.7% in the assay on IGROV1 ovarian. Further, the growth in the assay with OVCAR-3 ovarian was 71.1%; in the assay with HS 578T breast it was 63.9%; in the assay with NCI/ADR-RES ovarian, 33.4%; in the assay with T-47D breast, 30%; in the assay with BT-549 breast, 47.3%; in the assay with SW-620 colon it was 38.2%. The growth in the assay on MCF7 breast is 30.4%; with HCT-116 colon, 43.7%; in the assay with HCC-2998 colon, 49.6%; in the assay on KM12 colon, 28%.
As to `COCCn1cc(-c2csc(-c3c[nH]c4ccccc34)n2)c2cccnc21`, the growth in the assay with SR leukemia is 8.15% (active); with OVCAR-8 ovarian, 38.6%; with OVCAR-5 ovarian, 75.7%; with OVCAR-4 ovarian, 44.3%; with SK-OV-3 ovarian, 49.5%; in the assay with IGROV1 ovarian it was 41.8%. Also, the growth was 20.7% with OVCAR-3 ovarian; 57.4% in the assay with HS 578T breast; 3.06% (active) in the assay with T-47D breast; 21.8% in the assay with BT-549 breast; 2.9% (active) in the assay on MDA-MB-435 melanoma; 30.7% in the assay on SW-620 colon. Besides, the growth in the assay on MCF7 breast is 9.88% (active); with HCT-116 colon it was 16.6%; in the assay with HCC-2998 colon, 42.1%; with KM12 colon it was 15.6%.
